This is a sample that favours compounds with a hit; in the whole collection about 8.7% have one here.
BAZ2B block – BAZ2B (human) inhibition | 360,000 compounds, 4.4% hits | Q9UIF8 | Potency, µM (top dose mostly 114 µM), inactives show top-dose activity change, negative = inhibition, most hits filed as inhibitors | AlphaScreen BAZ2B-H3K14Ac peptide displacement; further: on the % scale 0 is the no-effect control and ±100 the full control effect; nearly all actives have a fitted effect of over 60% in size
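AlphaScreen displacement of biotin-H3(5-23)K14Ac peptide (50 nM final) from BAZ2B (50 nM final) in PBS pH 7.4, 0.01% Tween-20; complex preformed 30 min RT, then compounds (top 110 uM) 30 min RT, beads 20 min dark.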
G9a inh – G9a (human) methyltransferase inhibition. Potency, µM (titrated, usually from 102 µM), without a hit: top-dose activity, negative = inhibition, actives largely listed as inhibitors. G9a H3K9 monomethylation, AlphaScreen, 2 h. 350,000 compounds, 8.8% hits; further: on the % scale 0 is the no-effect control and ±100 the full control effect; nearly all actives have a fitted effect of over 75% in size
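Chemiluminescent proximity detection of H3K9 monomethylation, read after 10 min bead incubation in the dark. Reaction: 20 nM G9a, 500 nM biotin-H3K9 peptide, 20 uM SAM cofactor, 2 h, room temperature, following 15 min enzyme-compound preincubation.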
HP1b binding inh – HP1-beta chromodomain-methylated histone interaction inhibition | AlphaScreen HP1-beta / biotin-H3K9me3 peptide binding | Potency, µM (titrated, usually from 114 µM), for inactives: at the top dose activity change, negative = inhibition, actives largely listed as inhibitors | 390,000 compounds, 0.56% hits | AID 540317; further: nearly all actives have a fitted effect of over 70% in size
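Compound inhibition of the preformed complex between 50 nM HP1-beta and 50 nM biotinylated H3K9me3 peptide was read by AlphaScreen. Buffer was PBS pH 7.4 with 0.01% Tween-20. Incubations ran 30 min at room temperature, with 10 ug/mL donor/acceptor beads.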
Sfp PPTase inh – blocks B. subtilis Sfp PPTase activity; Q9F4F7; Biochemical Sfp PPTase activity, qHTS; Potency, µM, for the others: largest response in the series, negative = inhibition, actives largely listed as inhibitors; 310,000 compounds, 3.5% hits; AID 1490;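 further: the enzyme is Sfp with the accession as filed and its product quenches rhodamine fluorescence; 0% = enzyme reaction without inhibitor and -100% = no enzyme wells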
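Compounds were incubated with enzyme (final 15 nM) for 15 min at room temperature before substrate addition started the reaction. Fluorescence at 525 nm excitation, 598 nm emission was recorded immediately and after 30 minutes.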
12-LOX inh – ALOX12 (human) lipoxygenase inhibition | purified 12hLO, xylenol orange hydroperoxide absorbance | Potency, µM (highest dose often 108 µM), without a hit: at the top dose activity change, negative = inhibition, usual class: inhibitors | P18054 | 580,000 compounds, 1.1% hits; further: on the % scale 0 is the no-effect control and ±100 the full control effect
Target sequence (P18054 whole entry, looked up): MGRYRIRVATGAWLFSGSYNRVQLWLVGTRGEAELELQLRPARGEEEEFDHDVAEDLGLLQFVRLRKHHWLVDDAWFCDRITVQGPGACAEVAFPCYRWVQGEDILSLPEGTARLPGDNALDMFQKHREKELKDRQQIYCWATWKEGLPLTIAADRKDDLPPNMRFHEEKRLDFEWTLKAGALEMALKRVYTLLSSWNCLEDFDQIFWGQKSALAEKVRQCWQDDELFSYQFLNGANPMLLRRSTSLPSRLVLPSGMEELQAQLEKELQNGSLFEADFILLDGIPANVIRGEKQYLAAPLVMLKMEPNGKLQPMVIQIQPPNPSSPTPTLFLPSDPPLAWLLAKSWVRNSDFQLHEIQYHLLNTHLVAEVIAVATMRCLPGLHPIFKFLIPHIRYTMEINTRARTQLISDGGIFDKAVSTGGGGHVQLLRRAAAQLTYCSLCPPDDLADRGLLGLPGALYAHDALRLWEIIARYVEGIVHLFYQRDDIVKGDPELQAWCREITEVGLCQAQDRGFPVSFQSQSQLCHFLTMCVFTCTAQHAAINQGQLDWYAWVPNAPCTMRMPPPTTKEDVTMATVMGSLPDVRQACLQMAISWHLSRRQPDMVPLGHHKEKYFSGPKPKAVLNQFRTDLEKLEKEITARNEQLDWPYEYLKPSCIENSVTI
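Hydroperoxide product was detected by ferrous iron/xylenol orange as the 573 to 405 nm absorbance ratio. Arachidonic acid at 40 uM (final) was turned over for 30 min at room temperature by 150 nM human 12hLO, pH 7.0 Hepes buffer, after 15 min compound preincubation.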
JMJD2A Tudor inh – JMJD2A Tudor domain (human) inhibition; Potency, µM (doses to about 114 µM), without a hit: at the highest dose activity change, negative = inhibition, hits mostly inhibitors; AlphaScreen JMJD2A-Tudor / H3K4me3 peptide binding; O75164; 390,000 compounds, 4.4% hits; further: on the % scale 0 is the no-effect control and ±100 the full control effect; nearly all actives have a fitted effect of over 50% in size
Active calls of the source: *; [ ] = dose if it differs, or a comment. The call rests on the fitted dose curve; in most records, active means well fitted curve in the direction sought with a large enough effect; inconclusive means small, poorly fitted or top-dose-only effect, or another doubt; inactive means no such curve, though single readings can be large; an effect the other way counts as inactive or inconclusive. Potency means the concentration at half of the fitted maximal effect.

`Cc1cc(O)c(C(C)C)cc1N=Cc1ccccc1O` gave BAZ2B block inconclusive, G9a inh 5.6µM*, HP1b binding inh -17%[57 µM], Sfp PPTase inh 14µM*, 12-LOX inh inconclusive and JMJD2A Tudor inh inconclusive.
CC(C)c1nnc(NC(=O)CC(C)c2ccccc2)s1 (stereo not drawn) was read as BAZ2B block inconclusive, HP1b binding inh 39%, Sfp PPTase inh -2%, 12-LOX inh 0% and JMJD2A Tudor inh 1%.
`Cc1ccccc1N1CCN(C(=S)c2ccc(-c3cccc([N+](=O)[O-])c3)o2)CC1` gave G9a inh 13µM*, HP1b binding inh -24%, Sfp PPTase inh -5%, 12-LOX inh -18% and JMJD2A Tudor inh inconclusive.
For FC(F)(F)c1nc2ccccc2n1CCNc1nc(CN2CCCCC2)cs1 the results were BAZ2B block -35%, G9a inh 45µM*, HP1b binding inh 27%, Sfp PPTase inh 4%, 12-LOX inh -2% and JMJD2A Tudor inh -23%.
CCc1ccccc1N(CC)C(=O)Cn1nc(Cc2cccnc2)c2ccccc2c1=O was read as 12-LOX inh 4%.
For O=C1C(=O)N(Cc2ccncc2)C(c2cccc(O)c2)/C1=C(\O)c1ccc2c(c1)OCCO2 (stereo not drawn) the results were BAZ2B block inconclusive, G9a inh 45µM*, HP1b binding inh 13%, Sfp PPTase inh -12%, 12-LOX inh inconclusive and JMJD2A Tudor inh -22%.
O=S(=O)(c1ccc(F)cc1)N1CCN(Cc2coc(-c3cccs3)n2)CC1 was read as 12-LOX inh -5%.
O=C(c1nc(-c2cccnc2)no1)N1CCN(c2ccc(F)cc2)CC1 was read as 12-LOX inh 4%.
For O=C(O)c1cccc(COc2ccc3c(c2)CCC3)c1 the results were BAZ2B block 19%, G9a inh 50µM*, HP1b binding inh -8%, Sfp PPTase inh 6%, 12-LOX inh 55% and JMJD2A Tudor inh -13%.
CCCc1cc(C(N)=O)c(NC(=O)c2ccoc2C)s1 was read as BAZ2B block -36%, G9a inh inconclusive, HP1b binding inh inconclusive, Sfp PPTase inh 13µM*, 12-LOX inh 32µM* and JMJD2A Tudor inh inconclusive.
Cc1cc(-c2nc3ccccc3s2)ccc1NC(=O)c1ccccc1C was read as 12-LOX inh -5%.
`Cc1[nH]c2ccccc2c1C(c1ccc(O)cc1)c1c(C)[nH]c2ccccc12` gave 12-LOX inh 14µM*.
For Cc1ccc(Cl)c2c1NC(=O)C2(O)CC(=O)c1ccc(F)cc1 (stereo not drawn) the results were BAZ2B block 2%, G9a inh -12%[59 µM], HP1b binding inh 9%, Sfp PPTase inh 4%, 12-LOX inh -1% and JMJD2A Tudor inh -14%.
COc1ccccc1-c1nnc([C@H]2CCN(CC3CCCCC3)C2)o1 was read as 12-LOX inh 63%[176 µM].
Screening COc1ccc(CCNC(=O)CNCC2CCCO2)cc1OC (stereo not drawn) returned BAZ2B block inconclusive, G9a inh 8.9µM*, HP1b binding inh inconclusive, Sfp PPTase inh 63µM*, 12-LOX inh inconclusive and JMJD2A Tudor inh 3.5µM*.
For O=C(O)c1cc2ncc(-c3[nH]ncc3[N+](=O)[O-])cn2n1 the results were BAZ2B block -21%, G9a inh -47%, HP1b binding inh -24%, Sfp PPTase inh 10%, 12-LOX inh -1% and JMJD2A Tudor inh 79µM*.
CCCc1cc(=O)oc2cc(C)cc(OC(C)C(=O)NCCCO)c12 (stereo not drawn) was read as 12-LOX inh 20%.
For COc1ccc2c(C)c(CC(=O)NCc3ccc(C)cc3)c(=O)oc2c1 the results were 12-LOX inh 1%.
For CCOc1c(Br)cc(C(N)=O)cc1OC the results were BAZ2B block -11%, G9a inh -2%, HP1b binding inh -18%, Sfp PPTase inh 3%, 12-LOX inh -14% and JMJD2A Tudor inh 56µM*.
`Nn1c(Cc2ccccc2F)n[nH]c1=S` gave BAZ2B block -22%, G9a inh 20µM*, HP1b binding inh 24%, Sfp PPTase inh inconclusive, 12-LOX inh -14% and JMJD2A Tudor inh 3.2µM*.
`O=C(NC1CCCCCC1)c1ccccn1` gave 12-LOX inh -14%.
Screening C/C(=C/CCC(C)C1CCC2(C)C3CCC4C(C)(C)C(=O)CCC4(C)C3=CCC12C)C(=O)O (stereo not drawn) returned BAZ2B block 50µM*, G9a inh 5%[59 µM] and Sfp PPTase inh -5%.
`Oc1ccc2c(c1)c1ccccc1c1ncccc21` gave HP1b binding inh 6%, 12-LOX inh -7% and JMJD2A Tudor inh -10%.
`Cc1ccc2ccc(C(Nc3ccccc3)c3ccc(C(C)C)cc3)c(O)c2n1` (stereo not drawn) gave 12-LOX inh -27%.
Screening COc1ccc(S(=O)(=O)Nc2ccc(O)c(Sc3ncn[nH]3)c2)cc1 returned BAZ2B block -7%, G9a inh 13µM*, HP1b binding inh -1%, Sfp PPTase inh -6%, 12-LOX inh inconclusive and JMJD2A Tudor inh -15%.
Screening c1ccc(CSc2ncccn2)cc1 returned BAZ2B block 10%, G9a inh 25µM*, HP1b binding inh 19%, Sfp PPTase inh -18%, 12-LOX inh 8% and JMJD2A Tudor inh 9%.
Screening COc1ccc(C(=S)NCS(=O)(=O)c2ccc(C)cc2)cc1 returned BAZ2B block inconclusive, G9a inh 8.9µM*, HP1b binding inh -29%, Sfp PPTase inh inconclusive, 12-LOX inh 16µM* and JMJD2A Tudor inh -27%.
For COc1ccc(-n2c(Cn3nnc4ccccc43)nnc2SCC(=O)O)cc1 the results were G9a inh -7%[59 µM], HP1b binding inh 29%, Sfp PPTase inh 21%, 12-LOX inh 25% and JMJD2A Tudor inh -6%.

Compound activity deposited in PubChem by National Center for Advancing Translational Sciences (NCATS).
